Assay results published in PubChem BioAssay AID1159580 (chemical genetic matrix, 2015).
Where “and” joins values, the source holds several entries; their conditions need not be identical. Equal values may be shown once. About 2,000 (36%) of roughly 5,500 compounds were called active. Another 18% or so got no clear call; they are omitted. No stated cut-off is given here; in the data, active means normalized growth mostly below about 0.91 (no sharp cut-off); inconclusive means no clear call, values can overlap the other calls; inactive means mostly above about 0.92. This is one part of the list.

Test: chemical genetic growth profiling, strain panel (AID 1159580);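 further: tested at 20 µM; growth read once vehicle control cultures reached saturation at 30 °C; 1 = growth at the plate median or of vehicle wells; lower values mean less growth of the strain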
Details: growth OD

Measured: normalized growth

CN1Cc2c(N)cccc2C(c2ccccc2)C1 (centres undefined)
inactive: S. cerevisiae deletion strains, locus YJR075W, strain HOC1, hits give low values 1.01 and 0.995 | S. cerevisiae deletion strains, locus YKL009W, strain mrt4, hits give low values 1 | S. cerevisiae deletion strains, locus YKL068W, hits give low values 1 | S. cerevisiae deletion strains, locus YKL085W, strain MDH1 (second series), hits give low values 1.01 | S. cerevisiae deletion strains, locus YKL085W, strain MDH1, hits give low values 1.01 | S. cerevisiae deletion strains, locus YKL160W, strain elf1, hits give low values 1.02 | S. cerevisiae deletion strains, locus YKL190W, strain CNB1, hits give low values 1.01 | S. cerevisiae deletion strains, locus YKR001C, strain vps1, hits give low values 1 | S. cerevisiae deletion strains, locus YKR026C, strain gcn3, hits give low values 1.01 | S. cerevisiae deletion strains, locus YKR091W, strain srl3, hits give low values 1 | S. cerevisiae deletion strains, locus YLL001W, strain dnm1, hits give low values 1.01 | S. cerevisiae deletion strains, locus YLL026W, hits give low values 1.01 | S. cerevisiae deletion strains, locus YLL041C, strain sdh2, hits give low values 1.01 | S. cerevisiae deletion strains, locus YLR027C, strain aat2, hits give low values 1.02 | S. cerevisiae deletion strains, locus YLR039C, strain RIC1, hits give low values 1.03 | S. cerevisiae deletion strains, locus YLR058C, strain SHM2, hits give low values 1 | S. cerevisiae deletion strains, locus YLR102C, strain apc9, hits give low values 1.01 | S. cerevisiae deletion strains, locus YLR113W, strain HOG1, hits give low values 0.982 | S. cerevisiae deletion strains, locus YLR221C, strain rsa3, hits give low values 0.994 | S. cerevisiae deletion strains, locus YLR258W, strain gsy2, hits give low values 0.99 | S. cerevisiae deletion strains, locus YLR262C, strain YPT6 (second series), hits give low values 1.03 | S. cerevisiae deletion strains, locus YLR262C, strain YPT6, hits give low values 1.05 | S. cerevisiae deletion strains, locus YLR268W, strain sec22, hits give low values 1.02 | S. cerevisiae deletion strains, locus YLR320W, strain mms22, hits give low values 0.971 | S. cerevisiae deletion strains, locus YLR330W, strain CHS5, hits give low values 1.01 | S. cerevisiae deletion strains, locus YLR342W, strain FKS1 (second series), hits give low values 1.06 | S. cerevisiae deletion strains, locus YLR342W, strain FKS1, hits give low values 1.01 | S. cerevisiae deletion strains, locus YLR357W, strain rsc2, hits give low values 0.982 | S. cerevisiae deletion strains, locus YLR370C, strain arc18, hits give low values 1 | S. cerevisiae deletion strains, locus YLR371W, strain rom2, hits give low values 1.02 | S. cerevisiae deletion strains, locus YLR384C, strain iki3, hits give low values 1.01 | S. cerevisiae deletion strains, locus YLR418C, strain cdc73, hits give low values 1.01 | S. cerevisiae deletion strains, locus YML016C, strain PPZ1, hits give low values 1 | S. cerevisiae deletion strains, locus YML032C, strain rad52, hits give low values 0.994 | S. cerevisiae deletion strains, locus YML120C, strain ndi1, hits give low values 1.02 | S. cerevisiae deletion strains, locus YML124C, strain tub3, hits give low values 1.01 | S. cerevisiae deletion strains, locus YMR058W, strain fet3, hits give low values 1.02 | S. cerevisiae deletion strains, locus YMR078C, strain ctf18, hits give low values 1.02 | S. cerevisiae deletion strains, locus YMR125W, strain sto1, hits give low values 0.995 | S. cerevisiae deletion strains, locus YMR129W, hits give low values 1.01 | S. cerevisiae deletion strains, locus YMR205C, strain PFK2, hits give low values 1.04 | S. cerevisiae deletion strains, locus YMR223W, strain ubp8, hits give low values 1.03 | S. cerevisiae deletion strains, locus YMR231W, strain pep5, hits give low values 1 | S. cerevisiae deletion strains, locus YMR263W, strain SAP30, hits give low values 1 | S. cerevisiae deletion strains, locus YMR307W, strain GAS1, hits give low values 1.02 | S. cerevisiae deletion strains, locus YNL067W, strain RPL9B, hits give low values 0.988 | S. cerevisiae deletion strains, locus YNL071W, strain lat1, hits give low values 1.01 | S. cerevisiae deletion strains, locus YNL153C, strain GIM3, hits give low values 0.969 | S. cerevisiae deletion strains, locus YNL175C, strain NOP13, hits give low values 0.977 | S. cerevisiae deletion strains, locus YNL183C, strain NPR1, hits give low values 0.929 | S. cerevisiae deletion strains, locus YNL197C, strain WHI3, hits give low values 0.984 | S. cerevisiae deletion strains, locus YNL209W, strain ssb2, hits give low values 0.994 | S. cerevisiae deletion strains, locus YNL224C, strain SQS1, hits give low values 0.998 | S. cerevisiae deletion strains, locus YNL233W, strain BNI4, hits give low values 0.981 | S. cerevisiae deletion strains, locus YNL248C, strain rpa49, hits give low values 1.03 | S. cerevisiae deletion strains, locus YNL250W, strain rad50, hits give low values 1.02 | S. cerevisiae deletion strains, locus YNL271C, strain bni1, hits give low values 1.01 | S. cerevisiae deletion strains, locus YNL298W, strain CLA4, hits give low values 1.01 | S. cerevisiae deletion strains, locus YNL307C, strain MCK1, hits give low values 1.02 | S. cerevisiae deletion strains, locus YNL322C, strain KRE1 (second series), hits give low values 1.01 | S. cerevisiae deletion strains, locus YNR049C, strain mso1, hits give low values 1.02 | S. cerevisiae deletion strains, locus YNR052C, strain pop2, hits give low values 1.02 | S. cerevisiae deletion strains, locus YOL006C, strain TOP1, hits give low values 0.997 | S. cerevisiae deletion strains, locus YOL012C, strain htz1 0.779 | S. cerevisiae deletion strains, locus YOL147C, strain pex11, hits give low values 1.01 | S. cerevisiae deletion strains, locus YOR001W, strain rrp6, hits give low values 1.02 | S. cerevisiae deletion strains, locus YOR061W, strain CKA2, hits give low values 1.01 | S. cerevisiae deletion strains, locus YOR069W, strain VPS5, hits give low values 1.01 | S. cerevisiae deletion strains, locus YOR070C, strain gyp1, hits give low values 1 | S. cerevisiae deletion strains, locus YOR080W, strain dia2, hits give low values 1.02 | S. cerevisiae deletion strains, locus YOR083W, strain WHI5 (second series), hits give low values 0.983 | S. cerevisiae deletion strains, locus YOR083W, strain WHI5, hits give low values 0.989 | S. cerevisiae deletion strains, locus YOR106W, strain vam3, hits give low values 1.03 | S. cerevisiae deletion strains, locus YOR136W, strain idh2, hits give low values 1.01 | S. cerevisiae deletion strains, locus YOR144C, strain elg1, hits give low values 1.01 | S. cerevisiae deletion strains, locus YOR184W, strain ser1, hits give low values 1.01 | S. cerevisiae deletion strains, locus YOR231W, strain MKK1, hits give low values 0.986 | S. cerevisiae deletion strains, locus YOR265W, strain rbl2, hits give low values 1.01 | S. cerevisiae deletion strains, locus YOR270C, strain vph1, hits give low values 1.04 | S. cerevisiae deletion strains, locus YOR290C, strain snf2, hits give low values 0.99 | S. cerevisiae deletion strains, locus YOR316C, strain cot1, hits give low values 1.02 | S. cerevisiae deletion strains, locus YPL051W, strain arl3, hits give low values 1.01 | S. cerevisiae deletion strains, locus YPL055C, strain LGE1, hits give low values 0.96 and 0.983 | S. cerevisiae deletion strains, locus YPL078C, strain atp4, hits give low values 1.03 | S. cerevisiae deletion strains, locus YPL106C, strain sse1, hits give low values 0.969 | S. cerevisiae deletion strains, locus YPL240C, strain hsp82, hits give low values 1 | S. cerevisiae deletion strains, locus YPL241C, strain CIN2, hits give low values 1.01 and 0.99 | S. cerevisiae deletion strains, locus YPL256C, strain CLN2, hits give low values 0.974 | S. cerevisiae deletion strains, locus YPR119W, strain clb2, hits give low values 1.01 | S. cerevisiae deletion strains, locus YPR141C, strain kar3, hits give low values 1.02 | S. cerevisiae deletion strains, locus YPR163C, strain tif3, hits give low values 1.01 | S. cerevisiae deletion strains, locus YPR167C, strain met16, hits give low values 1.01 | S. cerevisiae deletion strains, strain wtn01, hits give low values 1.02 | S. cerevisiae strains, strain wild type, hits give low values 1
